Source: PubChem (several laboratories)
Rows were chosen to be rich in hits. Some 3.8% of all compounds tested hit in one or more screens of this group.
rRNA inh HTS: inhibits bacterial ribosomal RNA function over humanized ribosomes | 350,000 tested, 1.6% active | E. coli WT GFP vs humanized-ribosome RFP mutants, fluorescence, 24 h; active compounds read low; DMSO median 0, no signal -100 | GFP signal change (wild-type ribosome), % (no concentration beside the values) | AID 720706;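 active means significant combined selectivity score with lowered wild-type GFP, culture density cut under 30%, mutant RFP and density less affected; inactive means any of these conditions unmet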
proKLK7 act: activators of human kallikrein-7 zymogen | purified proKLK7, EDANS-DABCYL substrate fluorescence; 100% is mature enzyme control, 0% vehicle | activation, % at 7 µM | 370,000 tested, 0.9% active | AID 652039;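 active means activation above the mean of all tested compounds plus 3 SD, computed per campaign excluding outliers beyond control limits, cut at about 13% in these data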
Target sequence (P49862 whole entry, looked up): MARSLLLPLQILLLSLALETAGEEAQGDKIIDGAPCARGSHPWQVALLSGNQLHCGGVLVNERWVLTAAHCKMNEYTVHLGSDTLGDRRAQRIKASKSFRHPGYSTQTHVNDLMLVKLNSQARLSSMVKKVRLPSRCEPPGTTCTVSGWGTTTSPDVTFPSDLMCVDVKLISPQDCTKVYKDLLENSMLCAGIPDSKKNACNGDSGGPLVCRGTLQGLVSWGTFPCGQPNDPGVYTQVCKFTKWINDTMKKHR
FGF22 binding: binders of recombinant human FGF22 by thermal shift; Q9HCT0; SYPRO orange fluorescence; percent of sucrose octasulfate shift, DMSO zero; activity (Tm shift, normalised), % at 9.99 µM; 340,000 tested, 1.5% active; AID 651658;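 active means mean Tm shift, scaled 0 neutral to 100 positive control, at about 1.3% or above, every replicate too, limit read from the data; inconclusive means no clear call, values can overlap the other calls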
Target sequence (Q9HCT0 whole entry, looked up): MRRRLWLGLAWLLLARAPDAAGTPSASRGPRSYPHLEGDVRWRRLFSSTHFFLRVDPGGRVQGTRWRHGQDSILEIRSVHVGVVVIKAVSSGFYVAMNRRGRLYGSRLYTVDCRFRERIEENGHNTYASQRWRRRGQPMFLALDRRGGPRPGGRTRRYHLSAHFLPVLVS
ADAM17 inh: inhibits human ADAM17 | 370,000 tested, 0.83% active | recombinant ADAM17, EDANS/DABCYL FRET peptide cleavage | P78536 | inhibition, % at 6.95 µM | AID 720648;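 active means inhibition above the mean of compounds lying between control limits plus 3 SD, set per campaign, cut at about 8.5% in these data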;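 further: 0% = DMSO-only wells as the low control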
ADAM10 inh: ADAM10 inhibition, QFRET primary screen. O14672. recombinant ADAM10, EDANS/DABCYL FRET peptide cleavage, 3 h. inhibition, % at 7 µM. 370,000 tested, 0.62% active;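 active means inhibition above a per-campaign cutoff equal to the mean of compounds falling between control-based bounds plus 3 SD, cut at about 20% in these data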;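 further: 0% = DMSO wells while the 100% control is not disclosed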
AID977621: growth inhibition of wild-type GFP E. coli, dose response, H69 mutant RFP, cherry-pick; shares compounds with rRNA inh HTS; E. coli wild-type GFP strain growth, fluorescence, 24 h; activity change, negative = inhibition at 50 µM; 1,900 tested, under 10 active;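 active means Wild-type ribosome reporter drop at least double the humanized mutant ribosome reporter drop, growth loss under a set limit; inconclusive means no clear call, values can overlap the other calls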;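 further: wild-type GFP and H69 mutant RFP strains grown together 50/50 in each well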
AID977628: E. coli growth inhibition, wild-type GFP versus h24 humanized RFP strain, dose response, h24 mutant RFP vs wild-type GFP, cherry-pick; E. coli WT GFP strain growth, fluorescence, 24 h; 1,900 tested, under 10 active; shares compounds with rRNA inh HTS; AID 977628; activity change, negative = inhibition at 50 µM;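 active means compound lowering the normal-ribosome reporter at least twice as much as the humanized-ribosome reporter, growth loss under a set limit; inconclusive means no clear call, values can overlap the other calls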;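 further: wild-type GFP and h24 humanized RFP strains co-cultured 1 to 1 per well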
* = called active by the depositor; ? = inconclusive; nt = no result shown; ! = not active in a repeat.

SMILES | rRNA inh HTS | proKLK7 act | FGF22 binding | ADAM17 inh | ADAM10 inh | AID977621 | AID977628
CN(C)C(=O)c1cccc(-c2ccc(C3[C@H]4CNC[C@@H]3N4S(=O)(=O)c3ccccc3F)cc2)c1 (some centres undefined) | -21.6*! | nt | -0.5 | nt | nt | -8.04 | ?
CN1CCN(C(=O)C[C@@H]2C[C@@H]3c4cc(NC(=O)Nc5ccc(C(F)(F)F)cc5)ccc4O[C@@H]3[C@H](CO)O2)CC1 | -14.2 | nt | -0.7 | nt | nt | nt | nt
C[C@H]1CN([C@@H](C)CO)S(=O)(=O)c2ccc(C3=CCCCC3)cc2O[C@H]1CN(C)Cc1ccccc1F | -0.2 | nt | 0.0 | nt | nt | nt | nt
COc1ccc2c3c([nH]c2c1)[C@H](CO)N(C(=O)CC1CC1)CC31CN(C(=O)CC2CC2)C1 | 0.1 | nt | 0.1 | nt | nt | nt | nt
CCc1cc(CN2CCOCC2)c(NC(=O)c2ccccc2)s1 | -17.4* | 1.0 | 43.2* | -2.7 | -0.5 | -0.08 | -4.82
O=[N+]([O-])c1ccc(O)c(CSc2nnnn2-c2ccccc2)c1 | -26.2* | 0.5 | 1.2 | 0.4 | -1.6 | -27.7 | -12.6
C[C@@H]1CN([C@@H](C)CO)C(=O)Cc2cc(NS(C)(=O)=O)ccc2O[C@H]1CN(C)Cc1ccncc1 | 3.6 | nt | 0.3 | nt | nt | nt | nt
COc1cccc(NC(=O)c2ccc(NCCCN3CC(C)CC(C)C3)c([N+](=O)[O-])c2)c1 (centres undefined) | -46.0* | 0.0 | -0.2 | -3.0 | -3.0 | ? | -5.13
COc1ccc(NC(=O)N(C)C[C@H]2Oc3ccc(NC(=O)CCN4CCOCC4)cc3CC(=O)N([C@H](C)CO)C[C@@H]2C)cc1 | 2.2 | nt | -0.2 | nt | nt | nt | nt
CCN(CC)c1ccc(NC(=O)COC(=O)C2CCN(c3ccc(C(F)(F)F)cn3)CC2)cc1 | 7.2 | -0.1 | -0.3 | 0.8 | -4.5 | nt | nt
COCCCNC(=O)CC1C[C@H](C(=O)N2CCCCC2)[C@@]2(C)c3[nH]c4ccccc4c3CCN2C1=O (some centres undefined) | 14.8 | 0.0 | 0.1 | -5.1 | -10.9 | nt | nt
C[C@H]1CCCCO[C@@H](CN(C)S(=O)(=O)c2ccccc2)[C@@H](C)CN([C@@H](C)CO)C(=O)c2cc(NS(=O)(=O)c3ccc(F)cc3)ccc2O1 | -3.4 | nt | -0.5 | nt | nt | nt | nt
CC(C)(C)C1CCC(C(=O)OCC(=O)N2CCN(C(=O)c3ccco3)CC2)CC1 (centres undefined) | -21.8* | 0.6 | 0.2 | 0.9 | 2.2 | -5.04 | -5.56
COc1ccc(/C=N/NC(=O)c2cccnc2)cc1 | 6.2 | 0.0 | 0.1 | -1.9 | -9.2 | nt | nt
CN1[C@H](CO)[C@@H]2c3ccccc3N(C(=O)c3ccc(F)cc3)C[C@@H]21 | 4.6 | nt | 0.0 | nt | nt | nt | nt
C[C@H](CO)N1C[C@H](C)[C@H](CN(C)C)Oc2cc(C3=CCCC3)ccc2S1(=O)=O | 2.2 | nt | -0.3 | nt | nt | nt | nt
NS(=O)(=O)c1ccc(Nc2c([N+](=O)[O-])cncc2[N+](=O)[O-])cc1 | -37.2* | -0.3 | 0.0 | 0.0 | 0.2 | nt | ?
CSc1nc2ccc(NC(=O)c3c(-c4ccccc4)noc3C)cc2s1 | -21.4* | 1.0 | 0.0 | 1.8 | 4.3 | -20.8 | nt
COc1ccc(CC(=O)NCc2nnc(SCc3ccc([N+](=O)[O-])cc3)n2C)cc1 | -4.5 | 0.5 | -0.1 | 2.9 | 3.8 | nt | nt
O=C(Nc1ccc(Cl)cc1)N1C[C@H]2[C@@H](c3ccccc31)[C@@H](CO)N2C(=O)c1ccccn1 | -23.2* | nt | 0.1 | nt | nt | -6.29 | nt
N#Cc1ccsc1NC(=O)CSc1nnc(NC2CC2)s1 | -11.7* | -0.9 | 0.8 | 4.3 | -2.3 | -13.2 | -8.72
C=CCn1c(SCC(=O)Nc2ccc3c(c2)OCCO3)nnc1-c1ccco1 | -16.7* | 0.1 | 0.1 | -6.1 | 1.0 | nt | -14.2
COc1ccc2nc(SCC(=O)Nc3ccccc3)[nH]c2c1 | -20.3* | 0.0 | 0.0 | 0.8 | 5.4 | -21.2 | nt
Cc1nn(S(=O)(=O)c2ccc(Cl)cc2)c(C)c1Sc1ccc([N+](=O)[O-])cc1 | -27.9* | -0.4 | -0.3 | 0.7 | -11.4 | -2.62 | nt
CC[n+]1c(C)cc2c(sc3ccccc32)c1C | -22.1* | 0.4 | 0.2 | -26.8 | -92.2 | -8.38 | -10.4
Cc1noc(C)c1NC(=O)Nc1ccc2c(c1)C(=O)N([C@@H](C)CO)C[C@@H](C)[C@@H](CN(C)CC1CC1)OCCCC[C@@H](C)O2 | 5.1 | nt | 0.2 | nt | nt | nt | nt
